Measured values reported in the supplement of paper PMC11732987, “Enantioselective OTUD7B fragment discovery through chemoproteomics screening and high-throughput optimisation” (Communications Chemistry, 2025).

Experiments:
Assay in all cases: log2 ratio of Biotin-Ahx-Ub-VS probe labelling (fragment/DMSO); higher = less target engagement (more negative = stronger competition), active = hit call of the paper (q ≤ 0.05, log2 ratio ≤ -1)
Settings in all cases: compound concentration: 200 uM; treatment time: 3 h
USP19 = target: T1, USP19 (UniProt O94966)
T1 sequence (whole entry): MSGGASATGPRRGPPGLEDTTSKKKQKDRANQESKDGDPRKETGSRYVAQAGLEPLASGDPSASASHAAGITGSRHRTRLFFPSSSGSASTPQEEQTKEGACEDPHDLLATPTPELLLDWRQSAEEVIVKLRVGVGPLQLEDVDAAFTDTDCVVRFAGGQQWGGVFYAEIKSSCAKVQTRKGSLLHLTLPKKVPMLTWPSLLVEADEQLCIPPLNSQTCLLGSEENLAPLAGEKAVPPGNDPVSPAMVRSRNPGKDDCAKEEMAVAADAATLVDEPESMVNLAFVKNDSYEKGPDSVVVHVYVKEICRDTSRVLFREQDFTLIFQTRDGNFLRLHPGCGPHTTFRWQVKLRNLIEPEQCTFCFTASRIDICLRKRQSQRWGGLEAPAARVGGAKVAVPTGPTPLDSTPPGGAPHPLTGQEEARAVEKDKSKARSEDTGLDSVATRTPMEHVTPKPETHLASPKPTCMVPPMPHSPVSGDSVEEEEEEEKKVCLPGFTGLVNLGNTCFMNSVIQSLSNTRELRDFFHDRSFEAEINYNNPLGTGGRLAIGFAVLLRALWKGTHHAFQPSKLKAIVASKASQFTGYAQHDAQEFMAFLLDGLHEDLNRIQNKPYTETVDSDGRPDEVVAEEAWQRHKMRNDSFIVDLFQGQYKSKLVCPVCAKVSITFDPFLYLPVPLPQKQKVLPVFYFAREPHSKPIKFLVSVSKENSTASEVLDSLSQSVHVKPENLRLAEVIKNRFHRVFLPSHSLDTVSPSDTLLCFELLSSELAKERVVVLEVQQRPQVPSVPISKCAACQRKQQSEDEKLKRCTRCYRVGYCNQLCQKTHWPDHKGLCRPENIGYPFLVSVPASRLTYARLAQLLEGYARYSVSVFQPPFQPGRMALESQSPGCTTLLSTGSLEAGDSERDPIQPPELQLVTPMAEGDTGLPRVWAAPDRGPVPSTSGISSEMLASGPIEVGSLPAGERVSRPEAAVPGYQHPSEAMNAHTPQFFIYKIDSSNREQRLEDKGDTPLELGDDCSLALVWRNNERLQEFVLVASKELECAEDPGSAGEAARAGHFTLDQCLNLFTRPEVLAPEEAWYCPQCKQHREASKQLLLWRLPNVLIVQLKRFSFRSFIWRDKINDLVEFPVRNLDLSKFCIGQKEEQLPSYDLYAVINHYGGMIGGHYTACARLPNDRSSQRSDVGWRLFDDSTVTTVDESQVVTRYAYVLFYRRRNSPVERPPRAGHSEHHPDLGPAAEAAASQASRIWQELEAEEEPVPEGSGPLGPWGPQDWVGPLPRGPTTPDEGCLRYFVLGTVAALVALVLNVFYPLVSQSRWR
In short: (§1)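 Average log2 ratios of fragment over vehicle were obtained by unpaired t-test from global-median-normalised Spectronaut label-free quantities. Proteins with ≥2 unique peptides were included. HEK293T lysate (495 µg per sample) was treated in triplicate with fragment at 200 µM or vehicle for 3 h, then with Biotin-Ahx-Ub-VS at 0.5 µM final for 1 h, and labelled DUBs were NeutrAvidin-enriched and run by diaPASEF LC-MS/MS.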

USP22 = target: T2, USP22 (UniProt Q9UPT9)
T2 sequence (whole entry): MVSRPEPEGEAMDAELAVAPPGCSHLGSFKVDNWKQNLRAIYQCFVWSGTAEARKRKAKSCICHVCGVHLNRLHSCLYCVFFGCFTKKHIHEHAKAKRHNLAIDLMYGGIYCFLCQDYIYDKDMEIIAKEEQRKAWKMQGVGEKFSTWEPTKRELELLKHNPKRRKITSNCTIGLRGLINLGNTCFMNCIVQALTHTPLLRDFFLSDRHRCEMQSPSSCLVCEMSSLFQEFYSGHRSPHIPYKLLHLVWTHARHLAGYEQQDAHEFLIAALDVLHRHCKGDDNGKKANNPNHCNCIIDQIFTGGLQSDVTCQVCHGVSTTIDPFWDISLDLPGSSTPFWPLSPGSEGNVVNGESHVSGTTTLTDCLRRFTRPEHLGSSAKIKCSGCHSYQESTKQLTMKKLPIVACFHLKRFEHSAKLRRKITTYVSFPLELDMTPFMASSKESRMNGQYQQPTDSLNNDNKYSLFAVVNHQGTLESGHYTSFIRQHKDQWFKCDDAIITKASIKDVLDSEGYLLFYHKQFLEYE
In short: as §1

USP24 = USP24 (UniProt Q9UPU5)
In short: as §1

USP25 = target: T3, USP25 (UniProt Q9UHP3)
T3 sequence (whole entry): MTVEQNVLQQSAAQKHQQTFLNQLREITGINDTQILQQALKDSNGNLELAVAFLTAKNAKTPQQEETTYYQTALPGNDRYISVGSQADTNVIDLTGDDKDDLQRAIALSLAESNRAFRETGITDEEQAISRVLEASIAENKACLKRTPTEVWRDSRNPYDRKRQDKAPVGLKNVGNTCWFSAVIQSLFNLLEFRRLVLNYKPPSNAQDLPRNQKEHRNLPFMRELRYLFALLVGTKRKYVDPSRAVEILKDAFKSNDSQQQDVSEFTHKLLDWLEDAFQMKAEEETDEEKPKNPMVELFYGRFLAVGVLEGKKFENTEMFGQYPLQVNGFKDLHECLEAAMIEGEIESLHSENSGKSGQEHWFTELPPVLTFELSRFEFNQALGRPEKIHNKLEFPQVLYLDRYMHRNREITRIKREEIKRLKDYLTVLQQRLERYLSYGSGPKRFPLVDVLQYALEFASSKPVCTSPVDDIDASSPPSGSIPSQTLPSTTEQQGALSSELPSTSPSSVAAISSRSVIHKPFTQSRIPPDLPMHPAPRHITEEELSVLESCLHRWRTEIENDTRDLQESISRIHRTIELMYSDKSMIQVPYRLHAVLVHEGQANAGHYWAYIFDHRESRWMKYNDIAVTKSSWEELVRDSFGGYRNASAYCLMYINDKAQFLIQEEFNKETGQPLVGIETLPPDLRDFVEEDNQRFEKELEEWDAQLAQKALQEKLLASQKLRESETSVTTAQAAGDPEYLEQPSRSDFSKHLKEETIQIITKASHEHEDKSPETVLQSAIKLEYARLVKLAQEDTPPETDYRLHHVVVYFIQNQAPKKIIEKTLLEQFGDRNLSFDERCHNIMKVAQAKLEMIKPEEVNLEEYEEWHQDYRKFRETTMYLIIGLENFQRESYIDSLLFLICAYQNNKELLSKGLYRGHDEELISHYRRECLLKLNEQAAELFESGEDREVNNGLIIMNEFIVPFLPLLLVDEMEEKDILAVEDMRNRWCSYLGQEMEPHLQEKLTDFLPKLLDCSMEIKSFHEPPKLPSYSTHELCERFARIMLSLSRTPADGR
In short: as §1

USP28 = target: T4, USP28 (UniProt Q96RU2)
T4 sequence (whole entry): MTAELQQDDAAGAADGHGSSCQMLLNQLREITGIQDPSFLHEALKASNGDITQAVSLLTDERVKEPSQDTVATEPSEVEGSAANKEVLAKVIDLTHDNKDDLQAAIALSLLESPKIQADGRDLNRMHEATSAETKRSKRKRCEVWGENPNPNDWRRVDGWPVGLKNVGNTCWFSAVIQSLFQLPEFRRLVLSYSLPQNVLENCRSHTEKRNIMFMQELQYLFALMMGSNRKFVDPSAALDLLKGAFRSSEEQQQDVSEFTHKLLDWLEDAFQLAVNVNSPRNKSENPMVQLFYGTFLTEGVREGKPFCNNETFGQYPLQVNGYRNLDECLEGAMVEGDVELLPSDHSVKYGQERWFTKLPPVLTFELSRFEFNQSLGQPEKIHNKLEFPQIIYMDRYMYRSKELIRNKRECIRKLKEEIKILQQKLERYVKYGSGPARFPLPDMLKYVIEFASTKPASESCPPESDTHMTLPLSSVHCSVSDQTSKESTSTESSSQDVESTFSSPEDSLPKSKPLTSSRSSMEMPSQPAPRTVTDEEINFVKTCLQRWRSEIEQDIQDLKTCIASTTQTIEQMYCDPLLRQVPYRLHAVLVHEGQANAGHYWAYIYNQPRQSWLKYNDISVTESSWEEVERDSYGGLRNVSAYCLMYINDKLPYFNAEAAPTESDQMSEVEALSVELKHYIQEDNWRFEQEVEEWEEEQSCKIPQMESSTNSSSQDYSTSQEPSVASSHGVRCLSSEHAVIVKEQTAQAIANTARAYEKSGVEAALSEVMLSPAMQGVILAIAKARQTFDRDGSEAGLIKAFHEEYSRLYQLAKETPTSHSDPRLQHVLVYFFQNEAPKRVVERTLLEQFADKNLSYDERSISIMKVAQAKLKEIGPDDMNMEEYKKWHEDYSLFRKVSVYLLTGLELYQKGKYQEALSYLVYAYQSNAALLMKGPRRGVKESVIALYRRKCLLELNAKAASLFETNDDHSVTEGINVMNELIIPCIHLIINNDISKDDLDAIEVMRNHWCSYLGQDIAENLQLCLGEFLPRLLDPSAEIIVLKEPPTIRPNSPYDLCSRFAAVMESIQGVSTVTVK
In short: as §1

Measured: log2 ratio of Biotin-Ahx-Ub-VS probe labelling

Sequence of USP24 (Q9UPU5 whole entry): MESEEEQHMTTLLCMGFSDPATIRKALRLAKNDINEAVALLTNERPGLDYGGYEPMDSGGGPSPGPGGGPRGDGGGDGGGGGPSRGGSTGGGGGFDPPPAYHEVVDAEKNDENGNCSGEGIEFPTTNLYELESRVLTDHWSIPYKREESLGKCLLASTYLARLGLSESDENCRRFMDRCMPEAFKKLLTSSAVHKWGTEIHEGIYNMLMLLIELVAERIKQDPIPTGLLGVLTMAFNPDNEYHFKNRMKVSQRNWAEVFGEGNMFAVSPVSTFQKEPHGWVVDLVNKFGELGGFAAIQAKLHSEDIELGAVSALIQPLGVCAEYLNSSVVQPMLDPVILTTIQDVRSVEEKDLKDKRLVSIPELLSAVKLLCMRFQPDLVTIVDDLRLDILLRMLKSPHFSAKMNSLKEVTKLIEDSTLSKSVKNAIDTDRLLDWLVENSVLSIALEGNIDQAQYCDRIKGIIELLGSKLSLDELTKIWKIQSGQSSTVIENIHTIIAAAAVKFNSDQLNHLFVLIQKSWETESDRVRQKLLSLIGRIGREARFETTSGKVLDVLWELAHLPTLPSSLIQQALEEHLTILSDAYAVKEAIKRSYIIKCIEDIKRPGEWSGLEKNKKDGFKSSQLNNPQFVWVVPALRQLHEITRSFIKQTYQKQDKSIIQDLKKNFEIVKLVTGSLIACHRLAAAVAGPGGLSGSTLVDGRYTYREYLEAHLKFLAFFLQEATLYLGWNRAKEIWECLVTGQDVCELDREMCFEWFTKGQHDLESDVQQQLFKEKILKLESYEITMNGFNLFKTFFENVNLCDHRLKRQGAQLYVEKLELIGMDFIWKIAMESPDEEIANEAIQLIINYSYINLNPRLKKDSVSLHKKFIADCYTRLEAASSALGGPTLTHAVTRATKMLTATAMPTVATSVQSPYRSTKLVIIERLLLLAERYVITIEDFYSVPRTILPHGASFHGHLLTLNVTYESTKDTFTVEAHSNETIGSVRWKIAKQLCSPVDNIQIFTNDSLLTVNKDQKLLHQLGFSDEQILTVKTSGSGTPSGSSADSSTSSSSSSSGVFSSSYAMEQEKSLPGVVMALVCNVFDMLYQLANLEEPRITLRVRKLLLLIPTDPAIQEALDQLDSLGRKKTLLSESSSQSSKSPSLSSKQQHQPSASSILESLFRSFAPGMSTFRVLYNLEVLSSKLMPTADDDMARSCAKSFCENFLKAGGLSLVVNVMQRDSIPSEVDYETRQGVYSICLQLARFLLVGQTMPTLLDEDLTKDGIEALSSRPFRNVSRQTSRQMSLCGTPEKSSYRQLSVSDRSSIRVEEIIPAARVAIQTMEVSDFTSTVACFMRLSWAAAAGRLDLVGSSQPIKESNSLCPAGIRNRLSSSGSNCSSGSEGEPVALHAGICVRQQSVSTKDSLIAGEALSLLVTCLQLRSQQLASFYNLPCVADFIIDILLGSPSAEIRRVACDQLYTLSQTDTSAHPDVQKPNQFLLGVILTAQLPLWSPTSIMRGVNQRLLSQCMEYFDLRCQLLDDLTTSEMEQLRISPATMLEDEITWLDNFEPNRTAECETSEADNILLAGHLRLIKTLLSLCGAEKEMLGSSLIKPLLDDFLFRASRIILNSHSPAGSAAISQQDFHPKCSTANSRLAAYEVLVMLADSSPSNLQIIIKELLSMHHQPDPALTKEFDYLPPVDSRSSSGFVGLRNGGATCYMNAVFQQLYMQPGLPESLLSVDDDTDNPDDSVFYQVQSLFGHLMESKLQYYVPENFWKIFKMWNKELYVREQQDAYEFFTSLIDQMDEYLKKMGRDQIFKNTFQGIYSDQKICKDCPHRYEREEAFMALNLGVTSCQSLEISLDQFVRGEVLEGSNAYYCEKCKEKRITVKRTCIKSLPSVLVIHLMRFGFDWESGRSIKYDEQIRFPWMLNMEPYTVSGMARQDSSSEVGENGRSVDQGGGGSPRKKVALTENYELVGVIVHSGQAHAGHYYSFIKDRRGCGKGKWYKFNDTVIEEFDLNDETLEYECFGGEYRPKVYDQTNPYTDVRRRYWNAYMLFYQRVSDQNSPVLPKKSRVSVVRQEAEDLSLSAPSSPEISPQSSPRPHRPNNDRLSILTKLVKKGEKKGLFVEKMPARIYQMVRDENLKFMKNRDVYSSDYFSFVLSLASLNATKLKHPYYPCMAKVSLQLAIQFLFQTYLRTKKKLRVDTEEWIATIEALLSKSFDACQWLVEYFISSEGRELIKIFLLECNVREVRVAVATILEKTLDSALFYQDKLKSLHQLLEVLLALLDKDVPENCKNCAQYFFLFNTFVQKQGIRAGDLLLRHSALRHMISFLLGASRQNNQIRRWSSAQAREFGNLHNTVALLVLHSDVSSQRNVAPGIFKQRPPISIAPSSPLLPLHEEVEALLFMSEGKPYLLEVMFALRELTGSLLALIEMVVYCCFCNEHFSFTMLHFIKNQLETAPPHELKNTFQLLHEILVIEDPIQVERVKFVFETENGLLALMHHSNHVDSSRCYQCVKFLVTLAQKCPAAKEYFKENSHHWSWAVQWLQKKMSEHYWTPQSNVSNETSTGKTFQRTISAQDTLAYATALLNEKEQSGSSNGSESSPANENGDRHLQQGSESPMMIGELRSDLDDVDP

O=C(CCl)Nc1cccc(NC(=O)c2ccccc2)c1
inactive: USP19 0.0261 | USP22 0.406 | USP24 0.05 | USP25 -0.383 | USP28 -0.173
